Assay outcomes deposited in PubChem BioAssay by several laboratories.
CYP2C9 inhib = human CYP2C9 inhibition; inhibition, % at 5 µM; P11712; CYP2C9 Supersomes, luciferin-H conversion, luminescence; hit rate 20% among 96,000;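 active = blocking of liver enzyme CYP2C9 beyond about 50% at 5 µM, limit read from the data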
CYP2C19 inh = blocks human cytochrome P450 2C19; P33261; CYP2C19 Supersomes, luciferin-H EGE luminescence, 30 min; inhibition, % at 5 µM; hit rate 21% among 96,000;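 active = CYP2C19 inhibition above a set limit at 5 µM in the primary screen, cut at about 50% in these data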
Target sequence (P33261 whole entry, looked up): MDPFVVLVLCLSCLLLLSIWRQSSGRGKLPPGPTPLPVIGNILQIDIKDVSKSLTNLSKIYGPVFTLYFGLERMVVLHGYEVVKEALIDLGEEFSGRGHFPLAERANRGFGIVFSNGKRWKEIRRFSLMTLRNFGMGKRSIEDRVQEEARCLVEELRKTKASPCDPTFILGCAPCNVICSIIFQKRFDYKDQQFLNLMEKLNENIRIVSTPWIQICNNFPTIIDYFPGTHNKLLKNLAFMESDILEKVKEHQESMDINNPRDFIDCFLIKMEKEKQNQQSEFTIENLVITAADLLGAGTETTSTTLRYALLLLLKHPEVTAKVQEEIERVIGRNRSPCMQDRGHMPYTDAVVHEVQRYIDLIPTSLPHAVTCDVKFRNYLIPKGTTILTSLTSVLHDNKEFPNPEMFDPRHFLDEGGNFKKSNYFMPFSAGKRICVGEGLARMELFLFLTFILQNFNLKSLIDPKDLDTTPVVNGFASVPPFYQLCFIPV
PostGolgi yeast = growth inhibition of a yeast mutant, post-Golgi transport screen; post-Golgi transport phenotypic cell assay; inhibition, % at 10 µM; hit rate 0.9% among 98,000; AID 739;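 note: yeast cells grown in 1536-well plates; yeast grown about 18 h at 30C before absorbance read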
CYP2C19 act = increases human CYP2C19 enzyme activity; P33261; recombinant CYP2C19, luciferin-H EGE luminescence; active compounds read high; 0 = fully inhibited enzyme, 1 = untreated enzyme; activation factor at 5 µM; 96,000 tested, under 10 active;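 active = activation factor of at least 2 at 5 µM in the primary screen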
CYP2C9 act = increases human cytochrome P450 2C9 activity. P11712. recombinant CYP2C9, luciferin-H conversion, luminescence; active compounds read high; factor 1 = untreated enzyme, 0 = blocked. activation factor at 5 µM. hit rate 1.4% among 96,000. AID 1024;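 active = activation factor of 2 or more for CYP2C9 at a 5 µM dose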
PostGolgi ctrl = growth of the yeast control strain, post-Golgi counter-screen; efflux-deficient yeast background strain, growth absorbance A615, 16 h; inhibition, % at 10 µM; hit rate 5% among 98,000
Hits are given with their value; – = inactive; · = no result given. Rows were chosen to be rich in hits. Some 32% of all compounds tested hit in one or more screens of this group. Cut-off read from the data, not from the text of the source, unless noted: active = inhibition above about 30%; inactive = the rest.

SMILES	CYP2C9 inhib	CYP2C19 inh	PostGolgi yeast	CYP2C19 act	CYP2C9 act	PostGolgi ctrl
CCCN(CC1CC1)C(=O)COC(=O)c1[nH]c(C)c(C(=O)OCC)c1C	–	60.5	–	–	–	–
O=C1C2C3CCCC3=C3CCCC3C2C(=O)N1c1cccc(Cl)c1 (configuration not stated)	–	–	–	–	–	–
COCC(=O)Nc1ccc(C)c(Cl)c1	–	–	–	–	–	–
C/C(=N\NC(=S)NC(C)C)c1ccc(-n2ccnc2)cc1	99	90	–	–	–	–
C/C(=N/Oc1nc(C)cc(C)n1)c1ccc(Cl)cc1Cl	–	–	–	–	–	–
Cc1ccccc1NC(=O)N(C(C)C)C(C)C	–	–	–	–	–	–
CS(=O)(=O)N(Cc1ccco1)CC(O)Cn1cc(C=O)c2ccccc21 (configuration not stated)	–	–	–	–	–	–
CCCc1nnc(NC(=O)NCCN2C(=O)C3C4C=CC(C4)C3C2=O)s1 (configuration not stated)	–	–	–	–	–	–
Cc1cccc(C(=O)OCC(=O)Nc2nccs2)c1	–	–	–	–	–	–
O=C(COC(=O)c1ccncc1)Nc1cccc(Cl)c1	87	78	–	–	–	–
COc1ccccc1OC1=NS(=O)(=O)c2ccccc21	–	–	–	–	–	–
COC(=O)COc1ccc(S(=O)(=O)N2CCc3ccccc3C2)cc1	–	66	–	–	2	–
O=C(CN1CCCCCC1)NCCc1ccc(F)cc1	–	66	–	–	–	–
O=C(c1cccc(Cl)c1)N1CCN(C(=O)c2ccccc2F)CC1	54	66	–	–	–	–
COC(=O)Cn1c(CCS(=O)(=O)c2ccc(C)cc2)nc2ccccc21	–	66	–	–	–	–
CC(C)N(Cc1nc(-c2ccccc2)no1)C(=O)C(C)(C)C	–	51.6	–	–	–	–
COc1cc(C(=O)Nc2ccc3c(c2)OCCO3)ccc1-n1cnnn1	–	–	–	–	–	–
CC(C)NC(=O)c1ccc(COCC(F)(F)C(F)F)cc1	–	84	–	–	–	–
CCSc1nnc(NC(=O)CCNS(=O)(=O)c2cc(Br)cnc2N)s1	62	–	–	–	–	–
CN1CCN(c2ccc(Cl)cc2NC(=O)C2COc3ccccc3O2)CC1 (configuration not stated)	–	–	–	–	–	30.2
CC1CCCC(NC(=O)COC(=O)c2ccccc2NC(=O)c2ccco2)C1C (configuration not stated)	–	–	–	–	–	–
CCOc1ccc(C(=O)Nc2cc(-c3nc4ccccc4[nH]3)ccc2C)cc1[N+](=O)[O-]	64.9	81.7	–	–	–	–
COC(=O)c1ccc2c(=O)n(NC(=O)C(c3ccccc3)c3ccccc3)c(=S)[nH]c2c1	62	–	–	–	–	–
CCOC(=O)c1sc(NC(NC(=O)c2ccco2)(C(=O)OC)C(F)(F)F)nc1C (configuration not stated)	56	–	–	–	–	–
CC1(C)Cc2c(C#N)c(NCCN3CCOCC3)nc(-c3ccco3)c2CO1	–	–	–	–	–	–
SMILES	CYP2C9 inhib	CYP2C19 inh	PostGolgi yeast	CYP2C19 act	CYP2C9 act	PostGolgi ctrl
O=C(c1ccc(F)cc1)c1cc2ccccc2o1	–	–	–	–	–	–
COc1cc2c(C(=O)NCc3ccccn3)cn(CC(C)C)c(=O)c2cc1OC	–	–	–	–	–	–
CCCCCCC1C(C#N)=C(N)OC2=C1C(=O)CCC2 (configuration not stated)	75	73	–	–	–	–
Cc1ccc(-n2c(-c3cccnc3)n[nH]c2=S)c(C)c1	–	–	–	–	–	–
COCCNC(=O)C(C)OC(=O)c1cc2occc2n1C (configuration not stated)	80	–	–	–	–	–
Cc1ccc(C(=O)OCC(=O)NC(=O)c2cccn2C)cc1	–	–	–	–	–	–
Cn1c(=O)[nH]c(=O)c2c1nc(Br)n2Cc1ccccc1Cl	–	–	–	–	–	–
CCCCOc1ccc(S(=O)(=O)Nc2cccnc2)cc1	89	61	32	–	–	–
O=C1NC2(CCCCCC2)N=C1c1ccc(F)cc1	–	–	–	–	–	–
O=C(CCCn1c(=S)[nH]c2cc3c(cc2c1=O)OCO3)N1CCN(c2ccccn2)CC1	–	–	–	–	–	–
CCCCn1cc(SCC(=O)O)c2ccccc21	–	–	–	–	–	–
O=C(Nc1cccc2ccccc12)c1ccc(Cn2cc(Cl)cn2)cc1	–	–	–	–	2.6	39
CC(C)CCSc1nnc(Cn2c(=O)sc3ccccc32)n1C	·	·	–	·	·	–
COc1cc(OC)c(C2N(c3ccc(Cl)cc3)C(=O)C3CCCN32)cc1OC (configuration not stated)	–	–	–	–	–	–
CCn1cc(Br)c(C(=O)Nc2cccc(SC)c2)n1	–	81	–	–	–	–
O=C(Nc1cccc(-c2nc3ccccc3[nH]2)c1)c1ccco1	72	82	–	–	–	–
CN(CC(=O)Nc1ccncc1)S(=O)(=O)c1ccccc1	62.7	97.6	–	–	–	–
Cc1cc(C)c(S(=O)(=O)c2c(C)cccc2C)c(Cl)n1	–	75	–	–	–	–
Cc1ccc(Cl)cc1N1CCN(C(c2ccc(C#N)cc2)c2nnnn2C2CCCC2)CC1 (configuration not stated)	56	–	–	–	–	–
Cc1ccc(NC(=O)CCC(=O)NNC(=O)C(c2ccccc2)c2ccccc2)c(C)c1	–	–	–	–	–	–
CCN(CC)S(=O)(=O)c1cccc(-c2nnc(SCCCC(=O)c3ccc(F)cc3)o2)c1	87	95	–	–	–	–
c1ccc(COn2c(-c3ccccc3)nc3c2CCc2nonc2-3)cc1	–	–	–	–	–	–
Cc1ccc(-c2noc(CCC(=O)NCCN3CCOCC3)n2)cc1	–	–	–	–	–	–
O=C(NCc1ccco1)c1cc(-c2ccco2)on1	–	–	–	–	–	–
Nc1ccccc1OCCOCCOCCOc1ccccc1N	60.3	74.6	–	–	–	–
c1ccc2nc(N3CCOCC3)cnc2c1	–	–	–	–	–	–
O=C(CSc1cccc(C(F)(F)F)c1)NC(=O)NCc1ccco1	–	–	–	–	–	–
CCCCCC(=O)NNC(=O)c1ccc(-c2ccccc2)cc1	–	–	–	–	–	–
Cc1ccccc1C1C(C#N)=C2N=C(N)c3c(sc4c3CCCCC4)N2C2=C1C(=O)CCC2 (configuration not stated)	–	–	–	–	–	–
